# Assay outcomes deposited in PubChem BioAssay by The Scripps Research Institute Molecular Screening Center.
# NR2F2 inh = blocks human COUP-TFII nuclear receptor. actives 0.7% (n = 370,000). inhibition, % at 8.6 µM. P24468. HEK293T NGFI-A luciferase reporter, luminescence;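 active = inhibition above a per-plate cutoff, mean inhibition of test wells between control levels plus 3 SD, cut at about 38% in these data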;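 note: cells cotransfected with COUP-TFII expression vector driving the NGFI-A reporter; 0% = median of COUP-TF2 test wells and 100% = reporter-only cells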
# GalR3 antagonist = human GalR3 antagonism; O60755; HEK293 GalR3-CNG cAMP membrane potential fluorescence; galR3 body fused to GalR1 C-terminus; inhibition, % at 3 µM; actives 0.44% (n = 360,000); AID 651719;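 active = inhibition above the screen-wide average plus 3 SD, cut at about 13% in these data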;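 note: forskolin and galanin both at EC90 stimulate the cells; cAMP rise reported by CNG channel membrane potential dye signal; 0% = forskolin plus galanin with DMSO and 100% = forskolin alone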
# SRC1 inh = inhibitors of human steroid receptor coactivator 1 (SRC1) | Q15788 | HEK293 GAL4-SRC1 luciferase reporter, luminescence | inhibition, % at 3.6 µM | actives 0.12% (n = 360,000) | AID 588354;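 active = inhibition above the campaign mean plus 3 SD, with each screening campaign given its own cutoff, cut at about 60% in these data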;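 note: 0% = DMSO treated cells and 100% = gossypol at 36 µM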
# SRC3 inh = human NCOA3 inhibition; AID 588352; inhibition, % at 3.6 µM; Q9Y6Q9; HEK293 GAL4-SRC3 luciferase reporter, luminescence; actives 0.17% (n = 360,000);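 active = inhibition above a per-campaign cutoff, the mean of all compounds plus 3 SD, cut at about 60% in these data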;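 note: 0% = DMSO-treated cells and 100% = gossypol-treated cells at 36 µM; higher means less SRC3-driven luciferase light from the GAL4 reporter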
# SRC2 inh = human SRC2 (NCOA2) inhibition | Q15596 | inhibition, % at 9 µM | actives 0.17% (n = 370,000) | AID 651957 | HEK293 GAL4-SRC2 luciferase reporter, luminescence;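 active = inhibition above the mean inhibition of all tested compounds plus 3 SD, set per campaign, cut at about 52% in these data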;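 note: 0% = DMSO treated cells and 100% = cells given Gossypol at 36 µM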
# NR5A2 inv ag = suppresses constitutive activity of human LRH-1; HEK293T StAR-luciferase reporter, LRH-1 transfected, 24 h; inhibition, % at 3.6 µM; actives 0.13% (n = 360,000); AID 602396;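 active = inhibition above the mean inhibition of all tested compounds plus 3 SD, cut at about 73% in these data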;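 note: 0% = DMSO wells and 100% = reporter-only cells lacking LRH-1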
# Target sequence (O00482 whole entry, looked up): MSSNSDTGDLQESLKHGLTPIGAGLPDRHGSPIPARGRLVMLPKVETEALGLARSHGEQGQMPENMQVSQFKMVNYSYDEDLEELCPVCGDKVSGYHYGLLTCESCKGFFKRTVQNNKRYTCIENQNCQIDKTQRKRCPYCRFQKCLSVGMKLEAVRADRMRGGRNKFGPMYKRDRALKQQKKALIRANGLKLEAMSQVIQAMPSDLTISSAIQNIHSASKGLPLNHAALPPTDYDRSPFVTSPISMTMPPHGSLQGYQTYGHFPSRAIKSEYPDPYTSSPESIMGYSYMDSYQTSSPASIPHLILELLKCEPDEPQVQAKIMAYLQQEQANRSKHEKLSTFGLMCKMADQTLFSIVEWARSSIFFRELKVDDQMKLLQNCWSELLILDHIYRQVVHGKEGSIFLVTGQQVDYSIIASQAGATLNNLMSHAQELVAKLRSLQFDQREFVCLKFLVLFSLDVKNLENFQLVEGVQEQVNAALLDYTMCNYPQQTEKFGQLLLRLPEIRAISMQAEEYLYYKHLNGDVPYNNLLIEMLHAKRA
# Gal4-VP16 ctr = VP16 inhibition counter-screen for COUP-TFII | shares compounds with NR2F2 inh | HEK293 Gal4-VP16 luciferase reporter, luminescence | inhibition, % at 8.5 µM | actives 25% (n = 2,500); in the data active = inhibition above about 13%
# NR2F2 inh conf = confirmation of human COUP-TFII (NR2F2) inhibitors | AID 687008 | HEK293 NGFI-A luciferase reporter, luminescence | shares compounds with NR2F2 inh | inhibition, % at 8.5 µM | actives 45% (n = 2,500);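 active = mean inhibition over three repeats above a set limit taken from the earlier primary screen, cut at about 38% in these data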;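 note: 100% = cells given the luciferase reporter alone without the COUP-TF2 vector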
# The depositor's hits bear a star; i = inactive; x = not tested or not shown. This is a sample that favours compounds with a hit; in the whole collection about 1.1% have one here.
SMILES,NR2F2 inh,GalR3 antagonist,SRC1 inh,SRC3 inh,SRC2 inh,NR5A2 inv ag,Gal4-VP16 ctr,NR2F2 inh conf
O=C(C1CCCN(S(=O)(=O)c2cccc3nsnc23)C1)N1CCc2ccccc2C1 (stereo not drawn),40.6*,0.6,-8.6,-6.8,32.0,-15.1,-5.9,1.8
COc1ccc(CCc2nnc(CCC(=O)N(C)Cc3ccnc4ccccc34)o2)cc1,39.8*,-5.3,4.8,18.6,10.2,25.5,-28.5,17.2
COc1ccc(NC(=O)C2Cc3c(-c4ccc(Cl)cc4)ccnc3O2)cc1OC (stereo not drawn),64.1*,-6.5,18.0,14.1,30.0,28.7,6.6,54.0*
COc1cccc2c1C(=O)c1c(O)c3c(c(O)c1C2=O)C[C@](O)(C(C)=O)C[C@H]3O[C@@H]1C[C@@H](N)[C@@H](O)[C@@H](C)O1,54.9*,5.0,-165.1,-104.8,47.1,99.0*,36.0*,47.1*
O=C(CNC(=O)C1CCCCC1)Nc1ccc(Cl)cc1,-0.8,-4.2,-20.2,5.5,-34.6,-28.2,x,x
Cc1ccc(NC(=O)Cn2nc(C(=O)O)c3ccccc3c2=O)c([N+](=O)[O-])c1,3.3,-6.1,-3.7,0.2,2.0,-6.8,x,x
COc1cc(-c2cc(C(=O)NCc3ccco3)c3ccccc3n2)cc(OC)c1OC,0.3,-8.1,2.6,-6.4,-14.2,9.2,x,x
O=C(Cn1nnc2ccccc21)N/N=C\C=C\c1ccccc1,-1.3,-2.1,-7.6,-6.4,-39.6,-28.0,x,x
Cc1ccc(S(=O)(=O)N2CCC(NC(=O)c3cccc(F)c3)CC2)cc1,-12.7,-10.7,15.6,-11.9,6.4,11.6,x,x
CCOC(=O)c1c(NC(=O)CCS(=O)(=O)c2ccccc2)sc2c1CCN(C)C2,5.1,0.0,7.6,-1.6,-17.0,10.9,x,x
COc1ccccc1N(C)S(=O)(=O)c1ccc(C(=O)Nc2ccc(N3CCOCC3)cc2)cc1,12.9,-1.1,3.7,9.8,7.2,-4.8,x,x
Cc1ccc(C(=O)CC2(O)C(=O)Nc3ccccc32)s1 (stereo not drawn),0.4,-5.3,5.1,6.3,-11.5,9.1,x,x
CCCC(=O)NC(c1ccc(C(C)C)cc1)c1ccc2cccnc2c1O (stereo not drawn),-4.0,-14.2,-9.2,54.2,32.2,35.3,x,x
COc1ccccc1/C=N\NC(=O)c1c(C)nc2ccc(Cl)cn12,1.3,-5.5,-5.6,1.9,-5.1,6.8,x,x
Cc1ccc(N(C(=O)CNC(=O)c2ccco2)C(C(=O)NC2CCCCC2)c2cccnc2)cc1C (stereo not drawn),-7.7,-8.8,0.9,1.1,-23.0,0.9,x,x
Cc1nn(-c2ccccc2Cl)c(Cl)c1/C=N/Nc1nc2ccccc2s1,85.6*,-1.7,66.8*,78.7*,81.4*,41.5,88.1*,102.2*
C=CCN1C(=O)c2ccc(C(=O)NCCOc3ccccc3F)cc2C1=O,5.4,1.6,-1.4,-0.7,-3.5,-18.5,x,x
COc1ccc(CCNC(=O)CCc2ccc(S(=O)(=O)NC(C)C)cc2)cc1OC,-2.1,-6.7,5.3,16.9,-1.8,11.8,x,x
Cn1c(C(=O)N2CCN(c3nc4ccccc4s3)CC2)cc2sccc21,4.1,-5.1,-12.1,21.2,9.5,-2.4,x,x
COc1ccc(NC(=O)Cc2ccccc2)cn1,3.7,-4.6,8.6,3.5,-45.3,11.5,x,x
O=C1c2ccccc2C2NC(=O)C3(CCCCC3)N12 (stereo not drawn),5.1,-4.5,-0.3,13.3,-37.0,-6.8,x,x
Clc1ccc(-n2ncc3c(N4CCCCCC4)ncnc32)cc1,91.5*,6.6,80.9*,80.4*,69.9*,78.5*,80.3*,99.7*
c1ccc(Nc2nc(NCC3CCCO3)c3ccccc3n2)cc1 (stereo not drawn),36.2,1.8,-0.6,14.5,6.1,16.0,x,x
CCOC(=O)N1CCN(c2ncnc3c2[nH]c2ccc(F)cc23)CC1,63.7*,1.3,12.9,21.4,-22.7,23.0,-1.6,39.7*
CCCCOC(=O)c1[nH]c2c(c1C)C(=O)CC(c1cc(OC)c(OC)c(OC)c1)C2 (stereo not drawn),71.4*,0.2,31.4,41.1,3.0,27.5,12.5,62.9*
SMILES,NR2F2 inh,GalR3 antagonist,SRC1 inh,SRC3 inh,SRC2 inh,NR5A2 inv ag,Gal4-VP16 ctr,NR2F2 inh conf
CCc1ccc(CCNC(=O)OCCCN2CCC3(CCC(c4ccccc4)CC3)C2=O)cc1 (stereo not drawn),41.0*,x,x,x,34.1,x,-7.2,6.9
C=CCc1cccc2cc(C(=O)Nc3ccccc3C(=O)O)c(=O)oc12,40.7*,-9.6,-2.6,27.5,-0.1,6.2,-8.2,47.0*
CCC(=O)N1CCCc2cc(S(=O)(=O)N3CCN(c4ncccn4)CC3)ccc21,-8.7,x,11.3,12.4,-25.4,15.5,x,x
CCN(CC)CCNC(=O)c1ccc2c(c1NCCO)C(=O)c1ccccc1C2=O,64.1*,-4.4,43.9,62.8*,35.4,39.5,-3.8,-4.9
COc1ccc(NC(=O)c2ccc(CN3CCc4ccccc4C3)cc2)cc1OC,-3.0,-4.0,2.3,-3.5,-34.1,4.4,x,x
CC(=O)c1cccc(OCc2cc(C(=O)NC3CCN(Cc4ccccc4)CC3)no2)c1,18.9,0.5,8.6,10.6,-3.8,31.4,x,x
CCOc1ccc(-c2cc(CCCC(=O)NCc3ccc(C)cc3)no2)cc1,44.0*,x,12.8,7.3,64.6*,33.3,32.1*,11.1
CN(C)S(=O)(=O)c1cccc(NC(=S)N2CCCCC2CO)c1 (stereo not drawn),-11.6,1.6,-7.5,-5.1,-6.9,1.2,x,x
O[C@@H]1[C@@H](O)C=C2CCN3Cc4cc5c(cc4[C@H]1C23)OCO5 (stereo partly drawn),56.2*,x,75.0*,88.8*,36.5,97.6*,3.2,25.6
COc1ccc(/C=C/c2cc(-c3ccc(C)cc3)o[n+]2C)cc1,67.3*,-3.7,54.9,71.5*,13.5,94.2*,37.0*,65.7*
CC(C)NC[C@H](O)c1ccc(O)c(O)c1,-59.8,-7.3,-14.8,-37.5,-46.8,3.0,x,x
CN(Cc1nccs1)C(=O)c1cc(COc2cccc3cnccc23)on1,54.4*,12.3,28.2,42.0,40.1,34.8,4.6,46.6*
CC(Sc1nnc2c(n1)[nH]c1ccccc12)C(=O)N(C)C1CCCCC1 (stereo not drawn),43.6*,-4.7,2.5,1.1,30.6,3.9,2.2,34.3
CCNC(=O)OCCC12CC3CC(CC(C3)C1)C2,-1.5,-0.8,-8.3,11.1,-21.6,-6.1,x,x
CC1(C)CC(N2CCCC2)=CC(=[N+]2CCCCCC2)C1,59.7*,55.2*,35.0,38.3,13.0,68.7,14.1*,58.2*
